# Results filed as inconclusive are left out. Unmarked numbers belong to inactive results. Calls of active or inactive are those of the source. Calls come from the whole dose curve; as a rule, active = well fitted activation curve with a large enough effect in the main read-out, with a control signal flat (not every such curve was filed as active); inconclusive = small, poorly fitted or top-dose-only effect, or effect the other way, or a change in a side signal; inactive = flat fitted curve, though single readings scatter.
# Target: 3',5'-cyclic-AMP phosphodiesterase 4B (Homo sapiens) (UniProt Q07343)
# Experiment: qHTS Assay for Inhibitors of PDE-IV (AID 607); note: % of control where 0% means no effect
# Details: HEK293 ACTOne CNG channel cells, membrane potential fluorescence; series mostly up to 22.9 µM; activation (PDE inhibition): at the top concentration
# Excerpt: NIH Chemical Genomics Center [NCGC]
# NIH Molecular Libraries Screening Centers Network [MLSCN]
# The cyclic nucleotide phosphodiesterases (PDEs) are proteins that catalyze hydrolysis of 3', 5'-cyclic nucleotides, such as cyclic adenosine monophosphate (cAMP) and cyclic guanosine monophosphate (cGMP), to their corresponding 5'-nucleotide monophosphates. These enzymes play an important role in controlling cellular concentrations of cyclic nucleotides and have a central role in a variety of intracellular signaling events. cAMP PDEs are emerging as a promising class of drug targets in asthma and cardiovascular disease therapeutic areas.
# There are no commercially available cell-based screening assays for PDE inhibitors: currently biochemical assays are done using pure substrates (cAMP or cGMP) and purified recombinant PDE enzymes. As with other biochemical screens on intracellular targets, false positives and false negatives may result from issues involving cell membrane permeability, cellular metabolism, and the like.
# Here we report the development of a cell-based screening assay for cAMP phosphodiesterase (PDE) inhibitors. The assay is based on the BD ACTOne# technology (BD Biosciences) which utilizes a modified cyclic nucleotide-gated channel (CNG) to monitor intracellular cAMP changes in live cells. The CNG channel is localized on the plasma membrane, and opens when the intracellular cAMP level increases, resulting in ion flux and cell membrane depolarization. The influx of cations through the CNG channel can be quantified using membrane potential (MP) dyes. We modified the BD ACTOne technology to allow the detection of PDE inhibitors, and performed an inhibitor screen for PDE-IV, which is expressed endogenously in HEK293 cells. We optimized this assay in homogeneous 1536-well plate assay format for high throughput screening.
# NCGC Assay Protocol Summary:
# The medium contained 10% FBS (Invitrogen), 2 mM L-glutamine, and 250 ug/ml G418 (Cellgro) and 1 ug/ml puromycin (Clontech). ACTOneTM parental cells (BD Biosciences) were maintained in the same medium without puromycin.
# The activity of the CNG channel was measured by BD ACTOneTM membrane potential dye kit (BD Biosciences). Forskolin, a positive control for cAMP activation and RO 20-1724, a PDE inhibitor, were both purchased from Sigma and solublized in DMSO.
# Sequence,Parameter,Value,Description
# 1,Reagent,3 uL,1000 cells/well 1536 TC treated Black plate
# 3,Compound,0.5 uL,Kalypsys dispense RO 20-1724 100 uM final [A]
# 4,Reagent,3 uL,BD membrane potential dye
# 6,Compound,23 nL,Final concentration was 0.7nM to 22.9uM
# 8,Detector,EX 535 / EM 590 [B],Envision
# Footnotes: [A] The stock 2 mM RO 20-1724 PDE inhibitor was made in 10 % DMSO. Parental cell line received 10 uM forskolin + 100 uM RO. [B] Envsion settings: Bottom Excitation 535/20 nm top emission 590/20, gain of 150 and 5 flashes per well.
# Keywords: PDE, PDE-IV, cytotoxicity, flourescence, MLSMR, MLSCN, NIH Roadmap, qHTS, NCGC
# Chain of 3',5'-cyclic-AMP phosphodiesterase 4B (Homo sapiens) (Q07343 whole entry, looked up): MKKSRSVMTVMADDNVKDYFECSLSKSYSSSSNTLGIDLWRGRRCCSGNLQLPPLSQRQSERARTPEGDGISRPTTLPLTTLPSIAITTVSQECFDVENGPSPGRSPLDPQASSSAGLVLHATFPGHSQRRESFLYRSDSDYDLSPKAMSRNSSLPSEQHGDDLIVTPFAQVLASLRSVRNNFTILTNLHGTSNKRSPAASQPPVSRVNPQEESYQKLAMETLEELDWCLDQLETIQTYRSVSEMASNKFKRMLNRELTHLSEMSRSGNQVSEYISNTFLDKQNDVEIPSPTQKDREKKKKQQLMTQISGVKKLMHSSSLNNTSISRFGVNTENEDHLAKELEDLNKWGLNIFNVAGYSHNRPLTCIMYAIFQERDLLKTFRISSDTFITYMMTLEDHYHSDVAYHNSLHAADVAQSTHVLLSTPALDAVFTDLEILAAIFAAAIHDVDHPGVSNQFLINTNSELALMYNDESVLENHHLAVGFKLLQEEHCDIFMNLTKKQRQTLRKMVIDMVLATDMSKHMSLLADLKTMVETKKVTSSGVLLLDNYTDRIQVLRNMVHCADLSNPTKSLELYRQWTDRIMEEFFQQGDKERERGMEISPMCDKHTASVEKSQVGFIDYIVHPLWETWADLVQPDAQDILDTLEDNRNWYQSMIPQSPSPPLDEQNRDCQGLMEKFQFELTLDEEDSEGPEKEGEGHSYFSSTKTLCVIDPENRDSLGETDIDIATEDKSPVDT
Compound,activation (PDE inhibition) [%],outcome
CCN(CC)CCNc1ccc(CO)c2sc3ccccc3c(=O)c12,19,
CCc1oc2ccccc2c1C(=O)c1cc(Br)c(O)c(Br)c1,14.1,
COc1cc(C)nc(-n2nc(C)cc2OC)n1,3.45,
Nc1ccc(C(=O)NCC(=O)O)cc1,2.4,
COc1cc(C(=O)NCc2ccc(OCCN(C)C)cc2)cc(OC)c1OC,7.03,
CCCN(CCC)S(=O)(=O)c1ccc(C(=O)O)cc1,5.46,
CC(C)(C)NC[C@H](O)COc1nsnc1N1CCOCC1,,inactive
CN1CCC[C@@H]1CCO[C@](C)(c1ccccc1)c1ccc(Cl)cc1,6.84,
CNCCc1ccccn1,-4.05,
O=C1C(CCS(=O)c2ccccc2)C(=O)N(c2ccccc2)N1c1ccccc1 (stereo not given),5.15,
Cl/C(=C\n1cncn1)c1ccc(Cl)cc1Cl,-19.2,
COc1cc(N)c(Cl)cc1C(=O)NC1CCN(Cc2ccccc2)CC1,-1.86,
NS(=O)(=O)c1cc(C(=O)O)cc(N2CCCC2)c1Oc1ccccc1,-1.27,
CC(C)(C)NC[C@H](O)COc1cccc2c1CCCC2=O,,inactive
CN=C(N)NCCC[C@H](N)C(=O)O,-2.7,
c1ccc(CC2=NCCN2)cc1,0.0692,
O=C(O)CCc1nc2ccccc2[nH]1,-4.06,
Cc1cc(-c2ccccc2)nnc1NCCN1CCOCC1,-0.386,
NC(N)=NCc1cccc(I)c1,-2.67,
NS(=O)(=O)Cc1noc2ccccc12,-7.77,

Compound,activation (PDE inhibition) [%],outcome
CCN(CC)CCNC(=O)COc1ccc(OC)cc1,19.1,
Nc1ccc(S(=O)(=O)Nc2cnc3ccccc3n2)cc1,,inactive
COc1ccc(C(=O)c2ccccc2)c(O)c1,27.1,
O=C1C(=O)c2ccccc2C(O)=C1C1CCC(c2ccc(Cl)cc2)CC1 (stereo not given),-7.03,
CC[C@H](c1ccc(O)cc1)[C@@H](CC)c1ccc(O)cc1,-16,
CN1CCc2cccc3c2[C@H]1Cc1ccc(O)c(O)c1-3,7.59,
C[N+]1(C)CCC(=C(c2ccccc2)c2ccccc2)CC1,-5.53,
CN(C)CCC[C@@]1(c2ccc(F)cc2)OCc2cc(C#N)ccc21,,inactive
COc1cc(NS(=O)(=O)c2ccc(N)cc2)ncn1,10.3,
CN1CCC(OC(c2ccccc2)c2ccccc2)CC1,27.3,
CCCCNc1ccc(C(=O)OCCOCCOCCOCCOCCOCCOCCOCCOCCOC)cc1,20.5,
CCc1cc(Cl)c(OC)c(C(=O)NC[C@@H]2CCCN2CC)c1O,28.7,
CCCc1ncc(C[n+]2ccccc2C)c(N)n1,-1.42,
COc1ccc(C(=O)c2ccccc2O)c(O)c1,17.2,
CCOC(=O)c1ccc(N)cc1,-5.84,
CCOc1ccc(NC(C)=O)cc1,-15.5,
O=C1C(O)=C(O)C(=O)C(O)=C1O,-7.34,
O=C(O)CCC(=O)Nc1ccc(S(=O)(=O)Nc2nccs2)cc1,0.308,
N=C(N)N1CCc2ccccc2C1,-7.65,
CCN(CC)CCNC(=O)c1cc(Br)c(N)cc1OC,2.03,

# Source: PubChem BioAssay (NCATS)
